Test results taken from PubChem BioAssay (NCI).
Values joined by “and” are separate entries in the source; they are usually repeats but may differ in a detail not shown here. Equal values may be shown once. The panel holds about 83,000 compounds, 20% with a hit somewhere; the sample as a whole holds those more often.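 Testing used 96-well plates and a 48-hour single-concentration exposure. Example: -40 means 40% of the starting cells died.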 Active and inactive are the calls of the source.

Each compound was assayed on MCF7 breast (assay: NCI-60 one-dose screen, 48 h (100 = growth as untreated, 0 = no growth, -100 = all killed)). Conditions: 10 µM.
Procedure: Growth inhibition of the MCF7 human tumor cell line is measured as a screen for anti-cancer activity. Cells are grown in 96 well plates and exposed to the test compound for 48 hours. Compounds are tested at a single concentration, which is 10^-5 M for most compounds. The reported endpoint is percent growth (GI% or GIPRCNT), where numbers from 0 - 100% represent growth inhibition, and numbers from -100% - 0 represent cell death. For example, a value of 40 represents 60% growth inhibition. A value of 0 means no net growth occurred over the course of the experiment. A value of -40 indicates 40% of cells at the beginning of the experiment died by the end of the experiment. A value of -100 means all cells are dead at the end of the experiment.
NCI-60 Human Tumor Cell Lines Screen was performed using the standard one-dose NCI protocol, which is described in more detail at https://dtp.cancer.gov/discovery_development/nci-60/default.htm.
Compounds with GIPRCNT values below 10 were considered active. Activity score was based on GIPRCNT using the following formula: […]
Score is 0 for GIPRCNT values of 100 or above, 50 for GIPRCNT values of 0, and 100 for GIPRCNT values of -100.
In the case of `COc1cc2c(c(OC)c1OC)-c1ccc(O)c(=O)cc1[C@@H](NC(C)=O)CC2`, the growth is reported as 7.81% (active).

Same assay, conditions: 10 µM unless noted
For `O=[N+]([O-])/C=C/c1ccc([N+](=O)[O-])cc1`, the growth was -14.5% (active) and 23.1% (inactive).
With `C=C1C(=O)O[C@@H]2C[C@@H](C)[C@@H]3C=CC(=O)[C@@]3(C)[C@@H](O)[C@H]12` the growth was -4.11% (active).
`CN(CCCl)c1ccc(/C=C/C2=[N+](C)c3ccccc3C2(C)C)cc1` was tested, and the growth was 14.9% (inactive).
With `C/C1=C\[C@H](C)C[C@H](C)OC(=O)C[C@H](c2ccc(O)cc2)NC(=O)[C@@H](Cc2c(Br)[nH]c3ccccc23)N(C)C(=O)[C@H](C)NC(=O)[C@@H](C)C1` the growth was 9.48% (active).
For `CC(C)c1cc([N+](=O)[O-])cc([N+](=O)[O-])c1O`, the growth was 93.3% (inactive).
`C[C@@H]1C[C@@H]([C@H](O)CC2CC(=O)NC(=O)C2)C(=O)[C@@H](C)C1` was tested, and the growth was 9.88% (active).
In the case of `Cc1cc([N+](=O)[O-])c2ccccc2[n+]1[O-]`, the growth is reported as -11.2% (active) and 4.36% (active).
For `COc1ccccc1[As]=[As]c1ccccc1OC` (stereo not given), the growth was -38.3% (active).
With `NC(=O)c1cc([N+](=O)[O-])c(Cl)c([N+](=O)[O-])c1Cl` the growth was -44.4% (active).
`O=C(CBr)Nc1ccc(Cl)cc1` was tested, and the growth was 45% (inactive).
`ClCc1ccc2ccccc2n1` was tested, and the growth was 103% (inactive).
`C[C@]12CC[C@H]3[C@@H](CCC4=CC(=O)CC[C@@H]43)[C@@H]1CC[C@@H]2OC(=O)N(CCCl)N=O` was tested, and the growth was 58.4% (inactive).
With `CC(=O)[O][Hg][c]1c(C)c(C)cc(C)c1C` the growth was -6.63% (active).
`O=C1C(=O)c2ccccc2-c2ccccc21` was tested, and the growth was -66.4% (active).
`O=C(CBr)Nc1ccccc1` was tested, and the growth was 68.6% (inactive).
In the case of `Cc1ccc(NC(=O)CBr)cc1`, the growth is reported as 93.5% (inactive).
`COC12C(COC(N)=O)C3=C(C(=O)C(C)=C(N)C3=O)N1CC1C2N1C` (stereo not given) was tested, and the growth was 27.5% (inactive).
For `O=C1C=Cc2ccccc2C1=O`, the growth was 66.1% (inactive).
For `[Cl][Hg][c]1ccc(Cl)s1`, the growth was -37.1% (active).
In the case of `C=NCC#N`, the growth is reported as 109% (inactive) and 92.1% (inactive).
`CS(=N)(=O)CCC(N)C(=O)O` (stereo not given) was tested, and the growth was 101% (inactive).
For `COc1ccc(/C=C(\C)[N+](=O)[O-])cc1OC`, the growth was -34.6% (active).
For `CC(Cc1ccc2c(c1)OCO2)NN` (stereo not given), the growth was 91.2% (inactive).
For `COC12c3c(C)cc(O)c4c(=O)occ(c34)C(=O)C1C13COC(=O)c4c(O)cc(C)c(c41)C(=O)C2C3OC(C)=O` (stereo not given), the growth was 89.5% (inactive).
With `COc1cc(/C=C(/C)[N+](=O)[O-])ccc1O` the growth was 9.25% (active) and 1.76% (active).
In the case of `O=S(=O)(F)c1ccc(Cl)cc1`, the growth is reported as 102% (inactive).
For `Oc1ccccc1-c1ccccc1`, the growth was 98.1% (inactive) and 94.1% (inactive).
For `NC(=O)c1cc([N+](=O)[O-])c(Cl)c([N+](=O)[O-])c1`, the growth was 22.3% (inactive).
In the case of `O=C(CCl)Nc1ccc(Cl)cc1`, the growth is reported as 16.9% (inactive).
With `COc1cc(/C=C\[N+](=O)[O-])ccc1O` the growth was 9.85% (active) and 23.9% (inactive).
`Oc1c(Cl)cc(Cl)c2ccccc12.[Cu+2]` was tested, and the growth was 74.3% (inactive).
With `CC(=O)Nc1c2sscc-2n(C)c1=O` the growth was -60.9% (active).
`CC/C(=C/c1ccc(OC)cc1)[N+](=O)[O-]` was tested, and the growth was -41.5% (active).
With `CCOC(=O)c1[nH]cnc1/N=N/N(C)N` the growth was 69.3% [100 µM] (inactive) and -85.5% [100 µM] (active).
For `O=[N+]([O-])c1ccc(N(CCO)CCO)c2c1no[n+]2[O-]`, the growth was 6.05% (active).
With `NNc1ccccc1` the growth was 86.8% (inactive).
For `COc1cc(/C=C/[N+](=O)[O-])cc(OC)c1OC`, the growth was 6.55% (active).
For `Cc1cc(C)c(C[N+](C)(C)C)c(C)c1C`, the growth was -10.7% (active).

Same assay, conditions: 100 µM
In the case of `COc1cc2c(c(OC)c1OC)-c1ccc(O)c(=O)cc1[C@@H](NC(C)=O)CC2`, the growth is reported as -47.9% (active).
